Source: PubChem BioAssay
Values without a mark were called inactive. No rule for the calls is given here.

Assay: P. aeruginosa biofilm formation inhibitors, primary screen, PAO1 strain, BacTiter-Glo luminescence, LB-PBS (AID 1144)
Conditions: 12 h, higher = more signal

| Compound | z-score |
| --- | --- |
| CCOC(=O)C[C@H]1[C@H](OC(=O)c2ccccc2-c2ccccc2)[C@@H](NC(=O)c2ccc3ccccc3c2)c2cc(OCCCO)ccc2N1C(=O)c1ccccc1 | 1.6 |
| O=C1OCCC=C[C@H]2OC34C=CCN(Cn5nnc6ccccc65)C(=O)[C@H]3N(CCCO)C(=O)[C@@H]4C12 (stereo not given in full) | -0.413 |
| O=C(C1N=C(c2ccc(OCCCO)cc2)N(c2ccccc2)O1)N1CCCCC1 (stereo not given) | 1.52 |
| CCCCC[C@H]1OC[C@@]23C=C(Br)[C@@H](CC12)[C@@]1(CO1)C3=O (stereo not given in full) | 0.931 |
| C=CC[C@]1(C(=O)N2CCCCC2)N=C(c2ccc(OCCCO)cc2)O[C@H]1c1ccccc1CN=[N+]=[N-] | -1.44 |
| COCCCNC(=O)[C@@H]1c2ccccc2C(=O)N(C(C)C)[C@H]1c1ccc(CO)cc1 | 0.701 |
| CCCCN1CC=CC23O[C@@H]4/C=C\CCC(C)OC(=O)C4[C@H]2C(=O)N(CCCO)[C@@H]3C1=O (stereo not given in full) | 1.21 |
| CN(C)C(=O)[C@]1(CCC(=O)OC(C)(C)C)N=C(c2ccc(OCCCO)cc2)O[C@@H]1c1ccccc1CN=[N+]=[N-] | -1.42 |
| C=CCNC(=O)[C@@H]1[C@H]2C(=O)O[C@H](c3ccccc3)[C@H](c3ccccc3)N2[C@H](c2ccc(OCCO)cc2)[C@@]12C(=O)N(C(=O)OCCOC)c1ccc(C#Cc3ccc(OC)cc3)cc12 | 0.543 |
| CCCN1C(=O)[C@@]2(Cc3ccccc31)N=C(c1ccc(OCCCO)cc1)O[C@H]2c1ccccc1 | 0.849 |
| CC1CC/C=C\[C@H]2OC34C=CCN(Cc5ccccc5)C(=O)[C@H]3N(C(CO)C(C)C)C(=O)[C@@H]4C2C(=O)O1 (stereo not given in full) | 1.09 |
| C=C(COC)/C(=C/C[C@H](OC(=O)c1ccncc1)c1ccc(CO)o1)c1cnc2ccccc2c1 | -0.268 |
| COc1ccc(C#Cc2ccc3c(c2)[C@]2(C(=O)N3)[C@H](c3ccc(O)cc3)N3[C@H](c4ccccc4)[C@H](c4ccccc4)OC(=O)[C@H]3[C@@H]2C(=O)Nc2nc3ccccc3s2)cc1 | -0.52 |
| [N-]=[N+]=Nc1ccccc1C[C@@]1(C(=O)N2CCOCC2)N=C(c2ccc(OCCCO)cc2)O[C@@H]1c1ccccc1 | 0.83 |
| C=C[C@@H](CO)N(Cc1ccc(OC)cc1)S(=O)(=O)c1ccc(Br)cc1 | -0.445 |
| COc1ccc(CCNC(=O)[C@@]2(Sc3ccc(C)cc3)CC(=O)N(Cc3ccccc3C(F)(F)F)[C@@H]2c2ccc(CO)cc2I)cc1 | 1.02 |
| CCOC(=O)C[C@H]1[C@H](OC(=O)c2ccccc2-c2ccccc2)[C@@H](NC(=O)c2ccc3ccccc3n2)c2cc(OCCCO)ccc2N1C(=O)Cc1ccc(OC)cc1 | 0.485 |
| C=CCN1Cc2ccccc2[C@@H]2OC(c3ccc(OCCCO)cc3)=N[C@]2(CC=C)C1=O | 0.0166 |

| Compound | z-score |
| --- | --- |
| O=C(Cc1ccccc1)[C@H]1C2C=CCCC(c3ccccc3)=C2CN1Cc1ccccc1 (stereo not given in full) | -0.886 |
| C=CC[C@@]1(C(=O)NCCCOC)N=C(c2ccc(OCCCO)cc2)O[C@@H]1c1ccccc1N=[N+]=[N-] | -1.75 |
| COc1cccc(C)c1NC(=O)O[C@H]1[C@H](OC(=O)Nc2ccc3c(c2)OCO3)[C@@H](OC(=O)Nc2ccc3c(c2)OCO3)[C@@H](OC)O[C@@H]1CO | 0.0488 |
| C=CCC(OC(C)=O)[C@@H]1[C@@H](N(Cc2ccc(-c3ccccc3)cc2)C(=O)c2ccc(-c3ccccc3)cc2)c2cc(OCCCO)ccc2N1C(=O)c1ccc2ccccc2c1 (stereo not given in full) | -0.0995 |
| COC(=O)C(CC#Cc1ccc2c(c1)[C@]1(C(=O)N2)[C@H](c2ccc(O)cc2)N2[C@H](c3ccccc3)[C@H](c3ccccc3)OC(=O)[C@H]2[C@@H]1C(=O)NC[C@H](O)c1ccccc1)C(=O)OC | 0.221 |
| COc1cccc(C)c1NC(=O)O[C@H]1[C@H](OC(=O)Nc2ccccc2-c2ccccc2)[C@H](OC(=O)Nc2ccccc2-c2ccccc2)[C@@H](OC)O[C@@H]1CO | 1.14 |
| CCCCC(CC)C(O)C1C=CC2C(=O)N(c3ccccc3)C(=O)C2N1Nc1ccccc1F (stereo not given) | -0.786 |
| C=CC[C@]1(C(=O)N2CCOCC2)COC(c2ccc(OCCCO)cc2)=N1 | -0.974 |
| CCOC(=O)C[C@H]1[C@H](OC(=O)Cc2ccc3c(c2)OCO3)[C@@H](NC(=O)C2CCCCC2)c2cc(OCCCO)ccc2N1C(=O)c1ccccc1 | -1.38 |
| O=C1O[C@@H](c2ccccc2)[C@@H](c2ccccc2)N2[C@@H](c3ccc(O)cc3)[C@]3(C(=O)Nc4ccc(C#CCCO)cc43)[C@@H](C(=O)N3CCN(c4ncccn4)CC3)[C@H]12 | -0.622 |
| O[C@@H](Cc1ccccc1)[C@@H](/C=C/C1CC1)N(CC#Cc1ccccc1)Cc1ccccc1Br | 0.357 |
| CCCC1(C(=O)OC)C=C2C(=C(C)C(=O)C2C)CN1 (stereo not given) | -0.473 |
| O=C1C2C=CC(C(O)c3ccco3)N(Nc3ccccc3F)C2C(=O)N1c1ccccc1 (stereo not given) | -0.853 |
| COc1ccc([Si](C)(C)[C@@H]2[C@@H](CCO)O[C@]3(C(=O)N(Cc4ccccc4)c4ccc(N5C(=O)c6cccc7cccc5c67)cc43)[C@H]2C)cc1 | -0.441 |
| CC(C)=C1C(=O)C(c2ccccc2)=C2CN3C(=O)N(CCc4ccccc4)C(=O)[C@]3(Cc3ccc(C(F)(F)F)cc3)[C@H]21 | 0.408 |
| CCCCCN1CC=CC23O[C@@H]4/C=C\CCC(C)OC(=O)C4[C@H]2C(=O)N(C(CO)C(C)C)[C@@H]3C1=O (stereo not given in full) | -1.34 |
| COC(=O)[C@@]1(Cc2ccc(OC)cc2)[C@H]2c3cc(C(=O)N4CCCC4)n(CCO)c3C[C@H]2CN1C(=O)c1ccccc1 | -0.14 |
